Results reported in PubChem BioAssay (Tox21).
Inconclusive results are not listed. Entries that show only a call come without a potency. Activity calls are given as the source filed them. Calls follow the shape of the full dose curve.

How the values were obtained:
[1] = biological target: Acetylcholinesterase (Homo sapiens) (UniProt P22303); test: Acetylcholinesterase (AChE) small molecule antagonists: colormetric cell-based qHTS assay (AID 1347395); also: nearly all actives have a fitted effect of over 30% in size; also: potency is read from the fitted curve at half-maximal effect
Outline: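 In this cell-based qHTS, attached SH-SY5Y cells were treated with test chemicals for 30 min, after which acetylthiocholine hydrolysis was followed by DTNB colour development over 90 min at 37 C.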

[2] = biological target: Acetylcholinesterase (Homo sapiens) (UniProt P22303); test: Acetylcholinesterase (AChE) small molecule antagonists: enzyme-based qHTS assay (AID 1347397); settings: Potency: AChE enzyme activity inhibition; outcome: AChE enzyme activity inhibition; also: nearly all actives have a fitted effect of over 55% in size
Outline: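 rhAChE 50 mU/mL (dispensed) + cpd or DMSO, 30 min RT; add DTNB/acetylthiocholine cocktail, 10 min RT; colorimetric thiocholine readout. qHTS, 1536-well format.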

[3] = biological target: Acetylcholinesterase (Homo sapiens) (UniProt P22303); test: Acetylcholinesterase (AChE) small molecule antagonists: enzyme-based qHTS assay with human liver microsomes (AID 1347399); settings: Potency: qHTS inhibition; outcome: qHTS inhibition; also: nearly all actives have a fitted effect of over 60% in size
Outline: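 Recombinant human AChE (50 mU/mL in the enzyme mix) and human liver microsomes (0.25 mg/mL final) were preincubated with compound and NADPH (0.25 mg/mL final) for 30 min at 37 C. Acetylthiocholine/DTNB was then added; thiocholine was read colorimetrically after 10 min at room temperature.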

Acetylcholinesterase (Homo sapiens), sequence (P22303 whole entry, looked up): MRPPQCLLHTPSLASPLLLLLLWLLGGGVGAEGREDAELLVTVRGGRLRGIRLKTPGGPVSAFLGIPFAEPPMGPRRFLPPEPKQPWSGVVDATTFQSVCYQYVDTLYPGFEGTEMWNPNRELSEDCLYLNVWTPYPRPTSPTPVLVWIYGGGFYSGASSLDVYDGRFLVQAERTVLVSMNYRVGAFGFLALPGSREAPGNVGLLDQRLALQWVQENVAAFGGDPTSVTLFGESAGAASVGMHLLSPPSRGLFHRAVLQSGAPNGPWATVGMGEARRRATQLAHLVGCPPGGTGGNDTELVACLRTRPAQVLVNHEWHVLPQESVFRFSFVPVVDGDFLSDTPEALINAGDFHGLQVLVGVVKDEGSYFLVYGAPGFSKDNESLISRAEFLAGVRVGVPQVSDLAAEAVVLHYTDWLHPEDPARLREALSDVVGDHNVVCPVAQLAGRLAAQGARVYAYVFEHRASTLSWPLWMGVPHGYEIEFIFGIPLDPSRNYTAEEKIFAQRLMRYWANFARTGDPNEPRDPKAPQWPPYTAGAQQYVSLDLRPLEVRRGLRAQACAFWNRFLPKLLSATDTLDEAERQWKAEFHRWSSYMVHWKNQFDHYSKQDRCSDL

Compound | Potency [1] | Potency [2] | Potency [3]
Cc1ccc(-c2ncc(Cl)cc2-c2ccc(S(C)(=O)=O)cc2)cn1 | 27.5 µM (active) | inactive | inactive
Cc1ccc(C(=O)C(=O)O)cc1C | inactive | inactive | inactive
OC1(c2ccccc2)CCNCC1 | inactive | inactive | inactive
CCN(CC)CCOc1ccccc1C(=O)CCc1ccccc1 | inactive | inactive | inactive
C=CC(=C)CCCC(C)(C)OC(C)=O | inactive | inactive | inactive
COC(C)(C)CC(C)=O | inactive | inactive | inactive
COc1c(C)c2c(c(O)c1C/C=C(\C)CCC(=O)OCCN1CCOCC1)C(=O)OC2 | 27.5 µM (active) | inactive | inactive
C=C1CCC2CC1C2(C)C (stereo unspecified) | inactive | inactive | inactive
NCCC(O)(P(=O)(O)O)P(=O)(O)O | inactive | inactive | inactive
COc1cc(C(C)=O)ccc1OCCCN1CCC(c2noc3cc(F)ccc23)CC1 | 19.5 µM (active) | inactive | inactive
COC(=O)CSc1cc(N=c2sc(=O)n3n2CCCC3)c(F)cc1Cl | inactive | inactive | inactive
Cc1ccc(O)c(N)c1 | inactive | inactive | inactive
c1ccc2c(c1)ccc1c3ccccc3ccc21 | inactive | inactive | inactive
Cc1ccc(N)nc1 | inactive | inactive | inactive
Cc1ccc(N)cc1S(=O)(=O)O | inactive | inactive | inactive
O=[N+]([O-])c1ccc(O/N=C/c2cc(Br)c(O)c(Br)c2)c([N+](=O)[O-])c1 | inactive | inactive | inactive
CC(C)C1OCCN1CCOC(=O)NCCCCCCNC(=O)OCCN1CCOC1C(C)C (stereo unspecified) | inactive | inactive | inactive
